Screens from PubChem.
Sampled rows, rich in hits. Any-hit rate of the full collection: about 6.9%.
SKKanGAS inh: SKKanGAS growth inhibition; inhibition, % at 7.5 µM; 300,000 tested, 1.3% active; S. pyogenes SKKanGAS, kanamycin growth, BacTiter-Glo, 6 h; AID 1662;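 active means mean replicate score, as percent of positive control median, at least 50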;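 further: strain carries kanamycin resistance gene driven by streptokinase promoter and grows in 40 µg/ml kanamycin; loss of luminescence reflects streptokinase promoter inhibition or plain growth inhibition; 0% = median of DMSO wells and 100% = positive control at its reference dose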
MPTP block: inhibitors of mitochondrial permeability transition pore | isolated mouse mitochondria, Ca2+ swelling absorbance, 30 min | inhibition, % at 10 µM | 360,000 tested, 1.4% active;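 active means inhibition of 50% or more, scaled per plate between neutral and stimulator controls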;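 further: 0% = DMSO wells given calcium and 100% = 1 mM EGTA wells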
Beta cell apopt: blocks beta cell apoptosis. AID 435005. protection from apoptosis, % (test concentration not listed). INS-1E cytokine-induced death, ATP luminescence, 48 h; percent of positive-control rescue, neutral wells zero. 300,000 tested, 0.8% active;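 active means Every replicate reaches about 75%, or at least half do and their mean reaches it too, limit read from the data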;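 further: 0% = cytokine-treated negative control wells and 100% = positive control rescue; higher means more ATP so stronger rescue from cytokine killing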
Mdm2-MdmX inh: human Mdm2/MdmX binding inhibition; inhibition, % at 8 µM; O15151+Q00987; 330,000 tested, 3% active; SaOS-2 split-luciferase Mdm2/MdmX complementation, luminescence;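 active means inhibition of at least 50% at 8 µM in the primary screen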
CSC inhib: cancer stem cell inhibition | cancer stem cell-like cells viability, luminescence | inhibition, % at 7.5 µM | 300,000 tested, 1.1% active; in the data active means inhibition above about 75%; tested in HMLE shEcad cells
NR3A LBD binder: modulators (binders) of human NR3A ligand-binding domain; NR3A LBD differential scanning fluorimetry, Tm shift; 0% = protein alone, 100% = glycine-bound protein; AID 1259313; 340,000 tested, 2.5% active; Tm shift relative to glycine control, % at 25 µM;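 active means melting temperature shift of at least 10% of the positive control shift, at one fixed dose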
Rh123 counter: Rhodamine 123 counter-screen of mitochondrial pore hits; shares compounds with MPTP block; 5,000 tested, 78% active; inhibition, % at 10 µM; isolated mitochondria, membrane potential, Rhodamine 123 fluorescence; in the data active means inhibition above about 22%;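 further: 0% = DMSO vehicle and 100% = positive control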
MPTP abs DR: dose response confirmation of mitochondrial permeability transition pore inhibitors. shares compounds with MPTP block. isolated mitochondria swelling, absorbance. IC50, µM. 780 tested, 58% active; in the data active means IC50 below about 20 µM
MPTP cs DR: counter-screen for mitochondrial permeability transition pore inhibitors, dose response; shares compounds with MPTP block; isolated mitochondria counterscreen, fluorescence read-out; IC50, µM; 780 tested, 49% active; AID 651564; in the data active means IC50 below about 80 µM
Numbers without * were called inactive; i = inactive; · = no result shown.

SMILES	SKKanGAS inh	MPTP block	Beta cell apopt	Mdm2-MdmX inh	CSC inhib	NR3A LBD binder	Rh123 counter	others
COc1ccc(NS(=O)(=O)c2ccc3c(c2)OCCO3)cc1OC	-1	85*	66	21	-3	0	86*
Cc1ccc(F)c(S(=O)(=O)NC(=O)C2(C)CCN2C(=O)CC2CCCCC2)c1 (centres undefined)	·	0	·	·	·	·	·
COc1ccc(Nc2ccnc(Nc3ccc(OC)cc3)n2)cc1	-7	78*	36	21	34	-19	1	MPTP abs DR=11*;MPTP cs DR=35*
COC(=O)c1ccc(NC(=O)Nc2cccc(F)c2)cc1	2	85*	2	-32	44	30*	87*
CC(OC(=O)Cn1[nH]c(=O)c2ccccc2c1=O)C(=O)NC1(C#N)CCCCC1 (centres undefined)	-3	0	4	2	-14	0	·
CCCOc1ccc(C(=O)NC(=S)NNC(=O)c2c(-c3ccccc3)noc2C)cc1	100*	69*	17	33	31	0	9
CCN(CC(=O)NCCN1CCOCC1)S(=O)(=O)c1ccc(F)cc1	-2	2	·	-5	-8	-2	·
Cc1ccc(CN2CCSc3ccc(C(=O)N4CCN(c5ncccn5)CC4)cc32)cc1	22	66*	38	-2	2	-1	95*
Clc1ccc(CNCCC2=CCCCC2)cc1	1	70*	5	3	-16	0	-7	MPTP abs DR=13*;MPTP cs DR=>80
Cc1ccc(C(=O)Nc2ccc(Br)c(C(F)(F)F)c2)cc1	30	94*	3	-27	37	10*	83*
Cc1ccc(Nc2nc(N)c([N+](=O)[O-])c(N3CCCC(C)C3)n2)cc1C (centres undefined)	43	55*	33	8	40	-1	-9	MPTP abs DR=i;MPTP cs DR=70*
CCCSc1nnc(NC(=O)Nc2ccc(C)cc2)s1	6	60*	-3	43	11	-4	75*
COc1[nH]c(/N=C/c2ccccc2)c(C#N)c1C#N	2	87*	-1	7	-12	-6	33*
C=CCSC1=N/C(=C\c2cc(OCC)c(OC(C)=O)c([N+](=O)[O-])c2)C(=O)S1	-4	98*	-4	33	5	-1	63*
Cc1ccc2c(c1)C1CN(C)CCC1N2C(=O)Nc1ccc(Cl)cc1 (centres undefined)	-5	87*	·	·	·	3	94*
Cc1ccc(S(=O)(=O)N/N=C/c2c(C)nn(-c3ccccc3)c2C)cc1	6	-1	4	-20	23	-6	·
O=C(Nc1ccccc1N1CCOCC1)c1ccccc1NS(=O)(=O)c1ccc(F)c(F)c1	9	62*	44	37	32	-8	98*
Cc1c(/C=N/NC(=O)c2ccccc2O)c2ccccn2c1C(=O)c1ccc(F)cc1	29	98*	4	34	0	14*	56*
O=C(N/N=C/c1ccc(Sc2ccccn2)o1)c1cc2ccccc2cc1O	8	68*	-5	25	-5	9	35*
O=C(Nc1nnc(-c2ccc(Cl)cc2)o1)c1nc2ccccc2s1	94*	97*	2	26	99*	-4	5	MPTP abs DR=2.6*;MPTP cs DR=13*
CC(=O)c1c(C)[nH]c(C(=O)OCC(=O)Nc2cc(Cl)ccc2[N+](=O)[O-])c1C	-8	94*	40	31	3	-8	82*
CC(=O)O[C@]1(C(C)=O)CC[C@H]2[C@@H]3C[C@H](C)C4=CC(=O)CC[C@]4(C)[C@H]3CC[C@@]21C	-4	-1	4	16	3	1	·
Cc1ccc(CNC(=O)C2CCN(C(=O)Nc3ccc(C)cc3)CC2)cc1	1	-1	·	21	·	-3	·
O=C(NC1CC2CCCC(C1)N2C(=O)Nc1ccccc1Cl)C1CC1 (centres undefined)	-4	-2	-3	-15	-10	-3	·
CC1CCN(S(=O)(=O)c2ccc(C(=O)OC(C)C(=O)NC3CCCCC3C)cc2)CC1 (centres undefined)	10	0	6	-2	-39	1	·
SMILES	SKKanGAS inh	MPTP block	Beta cell apopt	Mdm2-MdmX inh	CSC inhib	NR3A LBD binder	Rh123 counter	others
COCCCNCCOCCOc1ccc(Cl)cc1C(C)(C)C	-1	61*	6	44	2	-1	-15	MPTP abs DR=4.3*;MPTP cs DR=>80
COc1ccc(Cl)cc1NC(=O)CSc1nnc(Cc2ccc(C)cc2)c(=O)[nH]1	28	63*	·	21	8	-6	67*
Cc1cc(N/C(=N\S(=O)(=O)c2ccc(F)cc2F)c2ccccc2)no1	-3	1	-4	16	-13	-1	·
COC(=O)c1cc(NC(=O)c2cc(-c3ccc(Cl)cc3)oc2C(F)(F)F)ccc1N1CCOCC1	59*	76*	0	43	40	5	80*
O=C(c1ccc(F)cc1)N1CCN(c2ccc([N+](=O)[O-])cc2-n2cccc2)CC1	7	2	-1	-5	-9	3	·
N#Cc1cccc(C#N)c1Oc1ccc(S(=O)(=O)Nc2ccccc2)cc1	8	54*	-7	25	-2	-1	15	MPTP abs DR=i;MPTP cs DR=30*
CNS(=O)(=O)c1cccc(C(=O)OCC(=O)N(Cc2ccccc2)C(C)(C)C)c1	-5	0	-3	-21	-28	-2	·
CCOCCc1nnc(NC(=O)Cc2c(F)cccc2Cl)s1	-4	-1	-1	24	-10	0	·
O=C1NC[C@@H](CCCCN2C[C@H](Cc3ccccc3)N(CCC3CCCCC3)C(=O)C2=O)N(CC2CCCCC2)C1=O	·	-6	·	·	·	·	·
COc1ccccc1CN1CC(C(=O)N(C)CCc2nc3ccc(F)cc3[nH]2)CCC1=O (centres undefined)	2	0	-10	19	-7	1	·
Clc1ccc(OCCOCCN2CCc3ccccc3C2)c(Cl)c1	1	100*	3	25	42	2	-6	MPTP abs DR=i;MPTP cs DR=31*
CCN(CC#CCC(O)(c1ccccc1)C1CCCC1)C(C)C (centres undefined)	-2	78*	3	22	9	-8	-4	MPTP abs DR=i;MPTP cs DR=>80
Cc1ccc(NC(=O)Cn2c(=O)oc3cc(S(=O)(=O)N4CCC(C)CC4)ccc32)cc1C	2	70*	76*	17	-1	-8	90*
COCC(C)n1c(C)cc(C(=O)CSc2nc3ccccc3c(=O)[nH]2)c1C (centres undefined)	9	76*	11	19	3	1	35*
CCOC(=O)c1ccc(NC(=O)Nc2ccc3c4c(cccc24)C(=O)N3CC)cc1	-3	95*	24	4	20	17*	33*
O=C(NCCc1ccccc1F)C1CCC(=O)N(Cc2ccc(Cl)cc2)C1 (centres undefined)	-7	-2	·	13	·	-1	·
CC(C)(C)C1CCc2c(sc(NC(=O)CSc3ncn[nH]3)c2C#N)C1 (centres undefined)	-2	52*	16	32	93*	2	66*
O=C(CNC(=O)OCc1ccccc1)Nc1ccc(F)cc1	·	-1	8	18	·	1	·
Cc1cccc(NC(=O)c2ccc(F)c(S(=O)(=O)NCc3ccco3)c2)c1	-19	0	-8	26	3	-3	·
CCC(C)c1ccc(NC(=S)NCc2cccs2)cc1 (centres undefined)	0	97*	8	19	5	8	85*
